Data on 20 compounds can be found in PubChem BioAssay (NCI).

Compounds without any hit were thinned out: in the full panel of roughly 83,000, 20% have a hit.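 Interpretation: 100, growth as untreated; towards 0, rising growth inhibition; 0, no net growth; 0 to -100, cell death. Compounds scoring below 10 were considered active.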 Unmarked numbers belong to inactive results. Activity calls are given as the source filed them.

The experiment has as its system NCI/ADR-RES ovarian. The experiment in a line: NCI-60 one-dose screen, 48 h (100 = growth as untreated, 0 = no growth, -100 = all killed). To be noted: 10 µM unless noted.
As for `Cc1ccc(S(=O)(=O)NCCCNc2nccc(-c3[nH]c(-c4ccccc4)nc3-c3ccc(F)c(O)c3)n2)cc1`, the growth was 104%. For `C#C[C@]1(O)CC[C@H]2[C@@H]3CC=C4c5sc(Nc6ncccc6C)nc5CC[C@]4(C)[C@H]3CC[C@@]21C` the value was 28.1%; for `COc1ccc(/C=N/NC(=O)CSc2nc(-c3cnccn3)cc(-c3cccs3)c2C#N)cc1`, 65.8%; for `O=C(CCCCCCNC(=O)C(O)(O)C(F)(F)F)Nc1ccc(-c2ccccc2)cc1`, 7.74% (active). For `Cn1cc(-c2nc(N)nnc2-c2c[nH]c3ccc(Br)cc23)c2cc(F)ccc21` the value was 89.8%; for `CC(=O)Nc1cc(N2CCOCC2)c2nc(NC(=O)c3[nH]c(C)c(Cl)c3Cl)sc2c1`, 48.9%. As for `COC(=O)c1ccc(NC2=C(Cl)C(=O)c3nc(C)ccc3C2=O)cc1`, the growth was 19.7%. For `Cc1ccc2c(n1)C(=O)C(Cl)=C(Nc1cc(C(F)(F)F)cc(C(F)(F)F)c1)C2=O` the value was 99.7%; for `COC(=O)c1cccc(NC2=C(Cl)C(=O)c3nc(C)ccc3C2=O)c1`, 89.7%; for `COc1cc(C(C)=C(c2ccc(OCCN(C)C)cc2)c2ccc(OCCN(C)C)cc2)ccc1F`, 105%. Regarding `N#Cc1c(-c2cccs2)cc(-c2cnccn2)nc1SCC(=O)N/N=C/c1ccncc1`, the growth is 108%.

For the compound `NC1=NC2(CCCC2)N(c2ccc(S(=O)(=O)Nc3nccs3)cc2)C(N)=N1`, the growth was 100%.

As for `CCCN1C=C/C(=C\C(=O)n2ccc3ccccc32)c2ccccc21`, the growth was 88.7%. The same measure for `Cc1cc(C)cc(NC2=C(Cl)C(=O)c3nc(C)ccc3C2=O)c1`: 65.6%; for `Cc1nc(/N=C(N)/N=C(\N)c2cccc(Br)c2)sc1C`: 36.1%. The same measure for `Fc1ccc2nc(-c3cnn4cccnc34)sc2c1`: 96.6%; for `CC(Nc1ncnc2ccc(-c3cnc4cnccn34)cc12)c1ccccc1` (stereo not given): 52.6%; for `CC1CC(=O)C2=C(C1)Nc1ccc(Br)cc1CC2c1c[nH]c2ccc(Br)cc12` (stereo not given): 26.6%. For the compound `C[C@@H]1OCC2(CCN(c3cnc(C(=O)Nc4cc(F)cc5cccnc45)cn3)CC2)[C@@H]1N`, the growth was 76.4%. For `O=C(CSc1nnc(-c2cccs2)n1-c1ccccc1)Nc1ccccc1F`, the growth is 49.2%.
